The full list was thinned out, with the strongest signals kept by preference.
B1: TbCVNHOb (Tuber borchii) (protein)
chain: MSFYASSEDVRTIEEGGRTWLVGRARRADGSWQDIKLDLDNIIGNRDGHLTWGEQNFTQSASDIRFNFEGGSNVPVLRAKLRNAAGGEQESDLNLGERLTNNNGDLVFN
B2: DEC205 (Homo sapiens), O60449 (protein)
chain: MRTGWATPRRPAGLLMLLFWFFDLAEPSGRAANDPFTIVHGNTGKCIKPVYGWIVADDCDETEDKLWKWVSQHRLFHLHSQKCLGLDITKSVNELRMFSCDSSAMLWWKCEHHSLYGAARYRLALKDGHGTAISNASDVWKKGGSEESLCDQPYHEIYTRDGNSYGRPCEFPFLIDGTWHHDCILDEDHSGPWCATTLNYEYDRKWGICLKPENGCEDNWEKNEQFGSCYQFNTQTALSWKEAYVSCQNQGADLLSINSAAELTYLKEKEGIAKIFWIGLNQLYSARGWEWSDHKPLNFLNWDPDRPSAPTIGGSSCARMDAESGLWQSFSCEAQLPYVCRKPLNNTVELTDVWTYSDTRCDAGWLPNNGFCYLLVNESNSWDKAHAKCKAFSSDLISIHSLADVEVVVTKLHNEDIKEEVWIGLKNINIPTLFQWSDGTEVTLTYWDENEPNVPYNKTPNCVSYLGELGQWKVQSCEEKLKYVCKRKGEKLNDASSDKMCPPDEGWKRHGETCYKIYEDEVPFGTNCNLTITSRFEQEYLNDLMKKYDKSLRKYFWTGLRDVDSCGEYNWATVGGRRRAVTFSNWNFLEPASPGGCVAMSTGKSVGKWEVKDCRSFKALSICKKMSGPLGPEEASPKPDDPCPEGWQSFPASLSCYKVFHAERIVRKRNWEEAERFCQALGAHLSSFSHVDEIKEFLHFLTDQFSGQHWLWIGLNKRSPDLQGSWQWSDRTPVSTIIMPNEFQQDYDIRDCAAVKVFHRPWRRGWHFYDDREFIYLRPFACDTKLEWVCQIPKGRTPKTPDWYNPDRAGIHGPPLIIEGSEYWFVADLHLNYEEAVLYCASNHSFLATITSFVGLKAIKNKIANISGDGQKWWIRISEWPIDDHFTYSRYPWHRFPVTFGEECLYMSAKTWLIDLGKPTDCSTKLPFICEKYNVSSLEKYSPDSAAKVQCSEQWIPFQNKCFLKIKPVSLTFSQASDTCHSYGGTLPSVLSQIEQDFITSLLPDMEATLWIGLRWTAYEKINKWTDNRELTYSNFHPLLVSGRLRIPENFFEEESRYHCALILNLQKSPFTGTWNFTSCSERHFVSLCQKYSEVKSRQTLQNASETVKYLNNLYKIIPKTLTWHSAKRECLKSNMQLVSITDPYQQAFLSVQALLHNSSLWIGLFSQDDELNFGWSDGKRLHFSRWAETNGQLEDCVVLDTDGFWKTVDCNDNQPGAICYYSGNETEKEVKPVDSVKCPSPVLNTPWIPFQNCCYNFIITKNRHMATTQDEVHTKCQKLNPKSHILSIRDEKENNFVLEQLLYFNYMASWVMLGITYRNNSLMWFDKTPLSYTHWRAGRPTIKNEKFLAGLSTDGFWDIQTFKVIEEAVYFHQHSILACKIEMVDYKEEHNTTLPQFMPYEDGIYSVIQKKVTWYEALNMCSQSGGHLASVHNQNGQLFLEDIVKRDGFPLWVGLSSHDGSESSFEWSDGSTFDYIPWKGQTSPGNCVLLDPKGTWKHEKCNSVKDGAICYKPTKSKKLSRLTYSSRCPAAKENGSRWIQYKGHCYKSDQALHSFSEAKKLCSKHDHSATIVSIKDEDENKFVSRLMRENNNITMRVWLGLSQHSVDQSWSWLDGSEVTFVKWENKSKSGVGRCSMLIASNETWKKVECEHGFGRVVCKVPLGPDYTAIAIIVATLSILVLMGGLIWFLFQRHRLHLAGFSSVRYAQGVNEDEIMLPSFHD

Key:
Test in all cases: glycan array binding signal (z-score within array); higher = stronger binding
Details in all cases: glycan notation: IUPAC condensed, linker removed
[1] = biological target: Fuc(a1-2)Gal(b1-3)GalNAc(b1-3)Gal(a1-4)Gal(b1-4)Glc
Procedure, shortened: (§1)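 The binding signal is a Z-score computed within each array. Data were drawn from 3228 arrays in the Consortium for Functional Glycomics database, restricted to those with a known protein sequence. Scores were averaged over arrays of the same protein sequence at different concentrations or buffers, and over linkers, and negative values can be taken as non-binding.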

[2] = biological target: Fuc(a1-2)Gal(b1-3)GlcNAc(b1-3)Gal(b1-4)Glc
Procedure, shortened: as §1

[3] = biological target: Fuc(a1-2)[GalNAc(a1-3)]Gal(b1-4)Glc
Procedure, shortened: as §1

Fuc(a1-3)GlcNAc = biological target: Fuc(a1-3)GlcNAc
Procedure, shortened: as §1

[4] = biological target: Fuc(a1-3)[Gal(b1-4)]Glc6S
Procedure, shortened: as §1

Gal(b1-3)GalNAc = biological target: Gal(b1-3)GalNAc
Procedure, shortened: as §1

[5] = biological target: Gal(b1-3)GalNAc(b1-4)[Neu5Ac(a2-3)]Gal(b1-4)Glc
Procedure, shortened: as §1

[6] = biological target: Gal(b1-3)GlcNAc(b1-3)Gal(b1-4)Glc
Procedure, shortened: as §1

[7] = biological target: Gal(b1-3)[Neu5Ac(a2-6)]GlcNAc(b1-6)Gal(b1-4)Glc
Procedure, shortened: as §1

[8] = biological target: Gal(b1-4)GlcNAc(b1-3)Gal(b1-4)Glc
Procedure, shortened: as §1

Gal4S(b1-4)GlcNAc = biological target: Gal4S(b1-4)GlcNAc
Procedure, shortened: as §1

Gal4S6S(b1-4)GlcNAc = biological target: Gal4S6S(b1-4)GlcNAc
Procedure, shortened: as §1

Glc(b1-4)Glc = biological target: Glc(b1-4)Glc
Procedure, shortened: as §1

[9] = biological target: GlcNAc(b1-3)Gal(b1-4)GlcNAc(b1-3)Gal(b1-4)GlcNAc
Procedure, shortened: as §1

[10] = biological target: Man(a1-2)Man(a1-2)Man(a1-3)Man
Procedure, shortened: as §1

[11] = biological target: Man(a1-2)Man(a1-6)[Man(a1-3)]Man(a1-6)[Man(a1-2)Man(a1-2)Man(a1-3)]Man
Procedure, shortened: as §1

[12] = biological target: Neu5Ac(a2-3)Gal(b1-4)GlcNAc(b1-3)Gal(b1-4)GlcNAc(b1-3)Gal(b1-4)GlcNAc
Procedure, shortened: as §1

[13] = biological target: Neu5Ac(a2-6)Gal(b1-4)GlcNAc(b1-2)Man(a1-3)[GlcNAc(b1-2)Man(b1-4)GlcNAc(b1-2)Man(a1-6)]Man(b1-4)GlcNAc(b1-4)GlcNAc
Procedure, shortened: as §1

[14] = biological target: Neu5Ac(a2-6)Gal(b1-4)GlcNAc6S
Procedure, shortened: as §1

Neu5Ac(a2-6)GalNAc = biological target: Neu5Ac(a2-6)GalNAc
Procedure, shortened: as §1

[15] = biological target: Neu5Ac(a2-8)Neu5Ac(a2-8)Neu5Ac(a2-3)Gal(b1-4)Glc
Procedure, shortened: as §1

[16] = biological target: Fuc(a1-2)Gal(b1-4)[Fuc(a1-3)]GlcNAc(b1-3)Gal(b1-4)[Fuc(a1-3)]GlcNAc(b1-3)Gal(b1-4)[Fuc(a1-3)]GlcNAc
Procedure, shortened: as §1

[17] = biological target: Fuc(a1-3)[Gal(b1-4)]GlcNAc
Procedure, shortened: as §1

Gal(a1-2)Gal = biological target: Gal(a1-2)Gal
Procedure, shortened: as §1

Gal(a1-3)Gal(b1-3)GlcNAc = biological target: Gal(a1-3)Gal(b1-3)GlcNAc
Procedure, shortened: as §1

Gal(a1-3)Gal(b1-4)Glc = biological target: Gal(a1-3)Gal(b1-4)Glc
Procedure, shortened: as §1

[18] = biological target: Gal(b1-3)[Neu5Ac(a2-6)]GalNAc
Procedure, shortened: as §1

[19] = biological target: GlcNAc(b1-3)Gal(b1-3)GalNAc
Procedure, shortened: as §1

[20] = biological target: GlcNAc(b1-4)GlcNAc(b1-4)GlcNAc
Procedure, shortened: as §1

[21] = biological target: GlcNAc(b1-6)Gal(b1-4)GlcNAc
Procedure, shortened: as §1

Kdn(a2-3)Gal(b1-4)GlcNAc = biological target: Kdn(a2-3)Gal(b1-4)GlcNAc
Procedure, shortened: as §1

[22] = biological target: Man(a1-2)Man(a1-3)[Man(a1-2)Man(a1-6)]Man(a1-6)[Man(a1-2)Man(a1-2)Man(a1-3)]Man(b1-4)GlcNAc(b1-4)GlcNAc
Procedure, shortened: as §1

[23] = biological target: Man(a1-3)[Man(a1-6)]Man(a1-6)[Man(a1-3)]Man(b1-4)GlcNAc(b1-4)GlcNAc
Procedure, shortened: as §1

[24] = biological target: Neu5Ac(a2-3)Gal(b1-3)[Neu5Ac(a2-3)Gal(b1-4)]GlcNAc
Procedure, shortened: as §1

[25] = biological target: Neu5Ac(a2-3)Gal(b1-4)[Fuc(a1-3)]GlcNAc(b1-3)Gal
Procedure, shortened: as §1

[26] = biological target: Neu5Ac(a2-8)Neu5Ac(a2-3)[GalNAc(b1-4)]Gal(b1-4)Glc
Procedure, shortened: as §1

[27] = biological target: Neu5Ac(a2-8)Neu5Ac(a2-8)Neu5Ac(a2-3)[GalNAc(b1-4)]Gal(b1-4)Glc
Procedure, shortened: as §1

| Binder | glycan array binding signal (z-score) [1] | glycan array binding signal (z-score) [2] | glycan array binding signal (z-score) [3] | glycan array binding signal (z-score) (Fuc(a1-3)GlcNAc) | glycan array binding signal (z-score) [4] | glycan array binding signal (z-score) (Gal(b1-3)GalNAc) | glycan array binding signal (z-score) [5] | glycan array binding signal (z-score) [6] | glycan array binding signal (z-score) [7] | glycan array binding signal (z-score) [8] | glycan array binding signal (z-score) (Gal4S(b1-4)GlcNAc) | glycan array binding signal (z-score) (Gal4S6S(b1-4)GlcNAc) | glycan array binding signal (z-score) (Glc(b1-4)Glc) | glycan array binding signal (z-score) [9] | glycan array binding signal (z-score) [10] | glycan array binding signal (z-score) [11] | glycan array binding signal (z-score) [12] | glycan array binding signal (z-score) [13] | glycan array binding signal (z-score) [14] | glycan array binding signal (z-score) (Neu5Ac(a2-6)GalNAc) | glycan array binding signal (z-score) [15] | glycan array binding signal (z-score) [16] | glycan array binding signal (z-score) [17] | glycan array binding signal (z-score) (Gal(a1-2)Gal) | glycan array binding signal (z-score) (Gal(a1-3)Gal(b1-3)GlcNAc) | glycan array binding signal (z-score) (Gal(a1-3)Gal(b1-4)Glc) | glycan array binding signal (z-score) [18] | glycan array binding signal (z-score) [19] | glycan array binding signal (z-score) [20] | glycan array binding signal (z-score) [21] | glycan array binding signal (z-score) (Kdn(a2-3)Gal(b1-4)GlcNAc) | glycan array binding signal (z-score) [22] | glycan array binding signal (z-score) [23] | glycan array binding signal (z-score) [24] | glycan array binding signal (z-score) [25] | glycan array binding signal (z-score) [26] | glycan array binding signal (z-score) [27] |
| --- | --- | --- | --- | --- | --- | --- | --- | --- | --- | --- | --- | --- | --- | --- | --- | --- | --- | --- | --- | --- | --- | --- | --- | --- | --- | --- | --- | --- | --- | --- | --- | --- | --- | --- | --- | --- | --- |
| B1 | 0.303 | 1.56 | -0.147 | 0.012 | 0.185 | -0.117 | -0.245 | 5.86 | 1.4 | 2.32 | 0.051 | -0.061 | -0.189 | -0.144 | 1.35 | -0.185 | -0.237 | -0.008 | -0.275 | -0.28 | -0.118 | – | – | – | – | – | – | – | – | – | – | – | – | – | – | – | – |
| B2 | -0.222 | – | – | – | – | – | – | – | – | – | – | – | – | – | – | – | – | – | – | – | – | 1.97 | -0.335 | -0.046 | -0.064 | 1.66 | -0.279 | -0.229 | 3.79 | -0.071 | 1.75 | 0.357 | -0.154 | -0.395 | -0.262 | 0.013 | -0.243 |

Source: the supplement of paper PMC8728848
